By cell viability is commonly meant a read-out of living cells in per cent, often relative to untreated cells.

Structures can show the parent of a compound that is named as a salt.

The values that follow come from the supplement of paper PMC10981050.

The experiment deals with OCI-AML2. The experiment can be described thus: cell viability relative to vehicle control; higher = less cytotoxic. The following applies: 10 µM; SRSF2 genotype: P95H/wt. The method in brief:
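Screening covered the Selleck bioactive, kinase and epigenetic probe libraries, less identity-inconsistent compounds, on CRISPR-edited mutant clones and isogenic wild-type clones of four leukaemia lines. Cells, at 2000 per well in 50 µL medium, received a single 10 µM acoustically dispensed dose. After 48 h the supernatant was removed and CellTiter-Glo luminescence was read. Viability was analysed in Genedata Screener as percent of the on-plate vehicle control.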
In the case of `Cc1nc(N)sc1-c1ccnc(Nc2ccc(N3CCOCC3)cc2)n1`, the cell viability was determined as 9.4%. In the case of `C=C[C@]1(C)C[C@@H](OC(=O)CSCCN(CC)CC)[C@]2(C)[C@H](C)CC[C@]3(CCC(=O)[C@H]32)[C@@H](C)[C@@H]1O` [Tiamulin] it was 86.1%; in that of `C[C@@H]1CC[C@@]2(OC1)O[C@H]1C[C@H]3[C@@H]4CC=C5C[C@@H](O)C[C@@H](O)[C@]5(C)[C@H]4CC[C@]3(C)[C@H]1[C@@H]2C` [Ruscogenin], 89.2%. Regarding `C[C@@H]1O[C@@H](O[C@H]2[C@H](O[C@H]3CC[C@@]4(C)[C@@H](CC[C@]5(C)[C@@H]4CC=C4[C@@H]6CC(C)(C)CC[C@]6(C(=O)O)CC[C@]45C)[C@]3(C)CO)OC[C@H](O[C@@H]3O[C@H](CO)[C@@H](O)[C@H](O)[C@H]3O)[C@@H]2O)[C@H](O)[C@H](O)[C@H]1O` [Pulsatilla saponin D], the cell viability turned out to be 0.5%. Turning to `Cc1cc(C#N)cc(C)c1Oc1nc(Nc2ccc(C#N)cc2)nc(N)c1Br` [Etravirine (TMC125)], the cell viability worked out at 99.5%. The figure for `CCCNCC(O)COc1ccccc1C(=O)CCc1ccccc1` (configuration not stated) [Propafenone HCl] is 68.3%; for `CN1CCN(Cc2ccc(Nc3ncc(Cl)c(Nc4ccccc4S(=O)(=O)N(C)C)n3)cc2)CC1` it is 2.24%; for `O=C(O)CNC(=O)c1nc(Cl)c2ccccc2c1O` it is 95.8%. The figure for `Cc1cc(C2CCCCC2)n(O)c(=O)c1` [Ciclopirox (Penlac)] is 15.5%; for `COc1ccc(CCC(=O)Nc2nc3ccc(Cl)cc3s2)cc1OC` it is 91.4%; for `COc1ccc(/C=C/c2cc(O)cc(O[C@@H]3O[C@H](CO)[C@@H](O)[C@H](O)[C@H]3O)c2)cc1O` [Rhapontin] it is 89.1%. The figure for `CC(C)=CCCC(C)(OC1OC(COC2OCC(O)C(O)C2O)C(O)C(O)C1O)C1CCC2(C)C1C(O)CC1C3(C)CCC(OC4OC(CO)C(O)C(O)C4O)C(C)(C)C3CCC12C` (configuration not stated) [Gynostemma Extract] is 110%. Turning to `CC1(C)CC[C@]2(C(=O)O)[C@H](O)C[C@]3(C)C(=CC[C@@H]4[C@@]5(C)CC[C@H](O)[C@@](C)(C=O)[C@@H]5CC[C@]43C)[C@@H]2C1` [Quillaic acid], the cell viability worked out at 98.9%. With `CCN(CC)CCNC(=O)c1c(C)[nH]c(/C=C2\C(=O)Nc3ccc(F)cc32)c1C` [Sunitinib], the cell viability turned out to be 0.48%. Consider `CCCCCCCCCCCCCCCC(=O)O` [Palmitic acid], for which the cell viability worked out at 95.6%. As for `C=CCS[S+]([O-])CC=C` (configuration not stated) [Allicin], the cell viability turned out to be 89.2%. The figure for `Cc1ccccc1-c1cc(N2CCN(C)CC2)ncc1N(C)C(=O)C(C)(C)c1cc(C(F)(F)F)cc(C(F)(F)F)c1` [Netupitant] is 70.3%.

Turning to `CCCCCCCCCCCCCCCCOc1nc2ccc(C)cc2c(=O)o1` [Cetilistat], the cell viability was 107%. The figure for `C[C@H](CCC(=O)O)[C@H]1CC[C@H]2[C@@H]3[C@H](O)C[C@@H]4C[C@H](O)CC[C@]4(C)[C@H]3C[C@H](O)[C@]12C` [Cholic acid] is 98.5%. The figure for `CCCCC(=O)OCC(=O)[C@H]1[C@H](C)C[C@H]2[C@@H]3C[C@H](F)C4=CC(=O)C=C[C@]4(C)[C@@]3(F)[C@@H](O)C[C@@]21C` [Diflucortolone valerate] is 99.4%; for `CCn1cc(-c2cccc(C(F)(F)F)c2)c2sc(C(=N)NC3CCS(=O)(=O)CC3)cc2c1=O` it is 22.6%. In the case of `Cc1c(CN2CCN(C(=O)[C@H](C)O)CC2)sc2c(N3CCOCC3)nc(-c3cnc(N)nc3)nc12` [Apitolisib (GDC-0980, RG7422)], the cell viability is 5.46%.

In the case of `CC[C@H](NC(=O)[C@H](C)NC)C(=O)N1C[C@@H](O)C[C@H]1Cc1c(-c2[nH]c3cc(F)ccc3c2C[C@@H]2C[C@H](O)CN2C(=O)[C@H](CC)NC(=O)[C@H](C)NC)[nH]c2cc(F)ccc12`, the cell viability turned out to be 103%.

Turning to `CC1(C)O[C@H]1COc1c2ccoc2cc2oc(=O)ccc12` [Oxypeucedanin], the cell viability came out at 81.9%. The figure for `CCCCCCC1CCC(=O)O1` (configuration not stated) is 96.3%. Take `CN1[C@@H]2CC[C@H]1C[C@@H](OC(=O)c1c[nH]c3ccccc13)C2` [Tropisetron HCl]: the cell viability came out at 101%. The figure for `CC1(C)[C@@H](O[C@H]2O[C@H](C(=O)O)[C@@H](O)[C@H](O)[C@H]2O[C@@H]2O[C@H](C(=O)O)[C@@H](O)[C@H](O)[C@H]2O)CC[C@]2(C)[C@H]3C(=O)C=C4[C@@H]5C[C@@](C)(C(=O)O)CC[C@]5(C)CC[C@@]4(C)[C@]3(C)CC[C@@H]12` [Ammonium Glycyrrhizate] is 106%.
